Experimental findings from ChEMBL document CHEMBL3433997, “St. Jude Leishmania screening dataset” (2016) are described below.

Common to all, as to assay type: functional
In experiment [1] the target is Solute carrier family 2, facilitated glucose transporter member 1 (Homo sapiens) (UniProt P11166). Briefly: ST_JUDE_LEISH: Cytotoxicity at 2uM final concentration against transgenic Leishmania Mexicana promastigotes LmGLUT1 that are glucose transport deficient and complemented with the human glucose transporter GLUT1. Activity is measured by DNA content using SYBR green in vitro.

For experiment [2], the target named is Hexose transporter 1 (Plasmodium falciparum) (UniProt O97467). In words: ST_JUDE_LEISH: Cytotoxicity at 2uM final concentration against transgenic Leishmania Mexicana promastigotes LmPfHT that are glucose transport deficient and complemented with the Plasmodium falciparum hexose transporter. Activity is measured by DNA content using SYBR green in vitro.
For experiment [3], the target named is Glucose transporter (Leishmania mexicana) (UniProt O61059). In words: ST_JUDE_LEISH: Cytotoxicity at 2uM final concentration against transgenic Leishmania Mexicana promastigotes LmGT2 that are glucose transport deficient and complemented with the L. Mexicana glucose transporter 2. Activity is measured by DNA content using SYBR green in vitro.

Sequence of Solute carrier family 2, facilitated glucose transporter member 1 (Homo sapiens) (P11166 whole entry): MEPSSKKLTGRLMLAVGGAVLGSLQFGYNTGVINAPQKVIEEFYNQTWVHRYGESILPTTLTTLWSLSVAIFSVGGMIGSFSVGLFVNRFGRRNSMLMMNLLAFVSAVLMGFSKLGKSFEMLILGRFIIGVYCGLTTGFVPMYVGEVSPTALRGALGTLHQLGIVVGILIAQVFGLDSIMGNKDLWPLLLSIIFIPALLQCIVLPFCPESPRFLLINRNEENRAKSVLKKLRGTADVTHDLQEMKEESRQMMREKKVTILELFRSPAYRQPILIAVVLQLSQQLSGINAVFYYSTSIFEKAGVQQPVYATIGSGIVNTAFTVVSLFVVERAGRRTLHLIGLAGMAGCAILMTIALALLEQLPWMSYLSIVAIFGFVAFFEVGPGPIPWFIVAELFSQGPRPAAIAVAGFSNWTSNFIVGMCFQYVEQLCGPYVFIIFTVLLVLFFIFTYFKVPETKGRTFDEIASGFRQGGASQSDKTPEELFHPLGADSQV

By inhibition is commonly meant the drop in the measured response relative to a control, in per cent. In the case of `Clc1ccc(OCCC2CCN(CCCCCCCN3CCC(CCOc4ccc(Cl)c(Cl)c4)CC3)CC2)cc1Cl`, the inhibition was determined as 9.59% in experiment [1], 11.4% in experiment [2] and 3.47% in experiment [3].
As to `Nc1oc2c(CN3CCCCCC3)c(O)ccc2c(=O)c1-c1nc2ccccc2s1`, the inhibition was -1.92% in experiment [1], 6.76% in experiment [2] and 2.85% in experiment [3].
With `Cc1nc(C)c(-c2ccc(Oc3ccc(Cl)cc3)cc2)c(O)c1I`, the inhibition was found to be 2.9% in experiment [1], 0.57% in experiment [2] and 0.03% in experiment [3].
With `OC(CNCCCCCCNCC(O)c1ccc(Cl)c(Cl)c1)c1ccc(Cl)c(Cl)c1` (stereo not given), the inhibition came out at 3.81% in experiment [1], 4.69% in experiment [2] and 3.55% in experiment [3].
Taken in the same sequence, the figures for `N#Cc1cccc(NC(=O)NC2CCN(CCCCCNC(=O)C3CC3c3ccc(Cl)c(Cl)c3)CC2)c1` (stereo not given) were 0.56%, 0.42% and 1.85%.
Consider `CNC(=O)c1cc(Nc2nnc(-c3ccc(C)c(S(=O)(=O)NC4CCCCC4)c3)c3ccccc23)ccc1OC`, for which the figures for the inhibition in experiment [1], in experiment [2] and in experiment [3] were 4%, 3.11% and 4.93%, respectively.
In the case of `O=[N+]([O-])c1cccc(C(Nc2ccccn2)c2ccc3cccnc3c2O)c1` (stereo not given), the values for the inhibition in experiment [1], in experiment [2] and in experiment [3] were 4.63%, 5.86% and 4.17%, respectively.
In the case of `COc1cc(-c2nc(-c3ccc([N+](=O)[O-])cc3)c(-c3ccccc3)[nH]2)cc(OC)c1O`, the inhibition was found to be 3.48% in experiment [1], 5.84% in experiment [2] and 5.26% in experiment [3].
As to `COc1ccc2nccc([C@@H](O)CN3CCC(NC(=O)C(=Cc4ccc(Cl)cc4Cl)c4ccc(-c5ccccc5)cc4)CC3)c2c1`, the inhibition in experiment [1] came to 6.27%; in experiment [2], 4.58%; in experiment [3], 4.7%.
For the molecule `O=C(Nc1ccc(Cl)cc1)c1cc(Cl)ccc1NC(=O)C1(c2ccc(Cl)cc2)CCCC1`, the inhibition in experiment [1] is -0.07%; in experiment [2] it was 2.74%; in experiment [3] it was 1.43%.
`Cc1ccc(O)cc1Nc1ccnc2cc(-c3csc(CNCCN4CCOCC4)n3)ccc12`: the inhibition in experiment [1] is 1.41%; in experiment [2], 0.86%; in experiment [3] it was 1.37%.
With `COc1cccc2c(NN=Cc3cccc(F)c3)ccnc12`, the inhibition in experiment [1] stood at 3.44%; in experiment [2] it was 2.06%; in experiment [3], 1.75%.
Taken in the same sequence, the figures for `O=C(Nc1cccc(Cl)c1Cl)NC1CCN(Cc2cccc(O)c2)CC1` were 3.63%, 2.13% and 2.32%.
`NS(=O)(=O)c1cccc(-c2ccc3nccc(-c4cccc(S(N)(=O)=O)c4)c3c2)c1`: the results for the inhibition in experiment [1], in experiment [2] and in experiment [3] were 2.86%, 0.59% and -1.04%, respectively.
On to `CC(CN(C)C)C(=O)Nc1cccc(-c2cccc(-c3nc4cc(F)ccc4[nH]3)c2)c1` (stereo not given), for which the inhibition in experiment [1] was -2.1%; in experiment [2], -1.06%; in experiment [3], -3.91%.
As to `CC(C)NCc1cccc(-c2cccc(-c3nc4cc(F)ccc4[nH]3)c2)c1`, the inhibition in experiment [1] was determined as 14.2%; in experiment [2] it was 11.4%; in experiment [3], 11.6%.
As to `O=C(c1cc(C(=O)NC2CCCCC2)c(=O)n(C2CCCCC2)c1)c1cc(F)ccc1O`, the inhibition worked out at 2.83% in experiment [1], 1.22% in experiment [2] and 1.41% in experiment [3].
On to `O=C(/C=C/c1ccc(Cl)c(Cl)c1)NCCCCN1CCCN(C(=O)Nc2cc(Cl)cc(Cl)c2)CC1`, for which the inhibition was 0.48% in experiment [1], 0.76% in experiment [2] and 0.06% in experiment [3].
As for `NC(=O)c1cccc(C(=O)Nc2ccc(-c3cccc(-c4nc5cc(F)ccc5[nH]4)c3)cc2)c1`, the inhibition in experiment [1] stood at 0.18%; in experiment [2], 0.01%; in experiment [3] it was 0.23%.
As for `CC(CCc1ccccc1)NCC(O)c1ccc2c3c(cccc13)C(=O)N2C` (stereo not given), the inhibition in experiment [1] is 1.56%; in experiment [2], 0.34%; in experiment [3], -0.76%.
For the molecule `Cc1ccc(NC(=O)c2ccc3ncccc3c2)cc1OC1CCN(CCC(C)C)C1` (stereo not given), the inhibition in experiment [1] is 2.61%; in experiment [2] it was 3.22%; in experiment [3] it was 3.54%.
On to `O=S(=O)(Nc1cccc(CCN2CCC(N3CCCCC3)CC2)c1)c1ccc2c(c1)OCCO2`, for which the inhibition in experiment [1] is 1.3%; in experiment [2], 4.23%; in experiment [3], 8.66%.
Consider `COc1ccc(C(=O)CCC(=O)N(Cc2ccc(-c3ccc(CNCCc4ccc(S(C)(=O)=O)cc4)cn3)cc2)C2CC3CCC2C3)cc1F` (stereo not given), for which the inhibition in experiment [1] worked out at 12.7%; in experiment [2], 9.69%; in experiment [3], 8.16%.
For the molecule `CCCC(=O)Nc1ccc(OCCCN(Cc2cccc(C(F)(F)F)c2)c2ccc(C#N)c(C(F)(F)F)c2)cc1`, the inhibition in experiment [1] came out at 2.19%; in experiment [2], 2.43%; in experiment [3], 1.64%.
In the case of `FC(F)(F)Oc1ccc(Nc2cc(-c3ccncc3)nc(-c3cccnc3)n2)cc1`, the inhibition was found to be 2.18% in experiment [1], 3.54% in experiment [2] and 0.59% in experiment [3].
Regarding `O=C(NCCN1CCOCC1)c1ccc(O)c(-c2cccc(C(F)(F)F)c2)c1`, the inhibition in experiment [1] was 0.48%; in experiment [2] it was 1.53%; in experiment [3], 2.43%.
Consider `CC(C)CNC(=O)c1cncc(-c2ccc(CN3CCC(N4CCCC4)CC3)cc2)c1`, for which the inhibition in experiment [1] was 1.79%; in experiment [2], 1.64%; in experiment [3] it was 2.41%.
Turning to `COc1cccc(NC(=O)c2nc(N3CCN(c4ccncc4)CC3)ccc2Cl)c1`, the inhibition in experiment [1] is -1.23%; in experiment [2], 1.65%; in experiment [3], 0.29%.
The matching figures for `COc1ccc(NC(=O)/C=C/c2ccc(Oc3ccccc3Cl)c([N+](=O)[O-])c2)cc1OCCN(C(C)C)C(C)C`: -0.7%, -0.91% and -1.59%.
The matching figures for `Cc1cccn2c(=O)c3cc(C(=O)NCCc4ccccc4)c(=N)n(CCCOC(C)C)c3nc12`: 8.75%, 6.64% and 2.98%.
As to `CN1CCN(c2ccnc3ccc(NC(=O)Nc4cccc(C#N)c4)cc23)CC1`, the inhibition was 1.6% in experiment [1], 2.57% in experiment [2] and 2.19% in experiment [3].
As for `CC1CCN(CC[C@H]2CCCN2S(=O)(=O)c2cccc(NC(=O)Nc3ccc(C(F)(F)F)cc3)c2)CC1`, the inhibition in experiment [1] was 0.63%; in experiment [2] it was 1.64%; in experiment [3] it was -0.02%.
As to `Nc1nc(Cc2ccc(Cl)cc2)nc(Cc2ccc(Cl)cc2)n1`, the values for the inhibition in experiment [1], in experiment [2] and in experiment [3] were -3.43%, -1.17% and 5.85%, respectively.
The matching figures for `CCN(CCO)Cc1ccc(-c2ccc(NS(=O)(=O)c3cccc4cccnc34)cc2)cc1`: 89.5%, 95.5% and 92.4%.
With `O=C(Nc1cccc(-c2ccc(-c3nc4cc(C(F)(F)F)ccc4[nH]3)cc2)c1)c1ccoc1`, the results for the inhibition in experiment [1], in experiment [2] and in experiment [3] were -0.21%, 1.44% and 0.98%, respectively.
